Data as given in the supplement of paper PMC12494721.
Structures can show the parent of a compound that is named as a salt. A number with no mark means an inactive call.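 Rule for the calls: for the amine columns active = adjusted P below 0.05 in both replicates with a change the same way and a mean fold change under 0.8 or over 1.25; inactive = the rest.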

System: Escherichia coli IAI1
Assay: fold change of Cadaverine concentration vs plate DMSO controls (fold change (ratio)); higher = more amine produced, active = hit call of the paper (significant change in both replicates, either direction)
Details: incubation time: 27 h, anaerobic, 37 °C
In short: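 Amine values are fold changes relative to DMSO-only wells on the same plate. They derive from 27 h, 37 °C anaerobic mGAM cultures of four gut bacterial strains in 80 µL wells, dosed at 20 µM final, or 50 µM final for sweeteners. Extraction of the whole culture, LC–triple-quadrupole MS in dynamic MRM mode, external calibration curves and within-batch drift correction were used, with 2 biological replicates averaged.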

Row | SMILES | fold change of Cadaverine concentration
1 | Cc1ccc(-c2ncc(Cl)cc2-c2ccc(S(C)(=O)=O)cc2)cn1 [Etoricoxib] (20 µM) | 0.905
2 | Clc1ccc(CO/N=C(\Cn2ccnc2)c2ccc(Cl)cc2Cl)c(Cl)c1 [Oxiconazole nitrate] (20 µM) | 1.03
3 | NCc1ccc(S(N)(=O)=O)cc1 [Mafenide hydrochloride] (20 µM) | 1.04
4 | c1ccc(-c2ccc(C(c3ccccc3)n3ccnc3)cc2)cc1 (stereo not given) [Bifonazole] (20 µM) | 0.981
5 | OC[C@H]1O[C@@H](O[C@H]2[C@H](O)[C@@H](O)[C@H](O)O[C@@H]2CO)[C@H](O)[C@@H](O)[C@H]1O [Lactose] (50 µM) | 0.984
6 | CC(CNC1CCCCC1)OC(=O)c1ccccc1 (stereo not given) [Hexylcaine hydrochloride] (20 µM) | 0.994
7 | CN(C)CCc1c[nH]c2ccc(Cn3cncn3)cc12 [Rizatriptan benzoate] (20 µM) | 1.02
8 | CC[N+]1(CC)CCC(=C(c2ccccc2)c2ccccc2)C1C (stereo not given) [Prifinium Bromide] (20 µM) | 0.989
9 | COc1ccc(C(=O)c2ccc(C)cc2)c(O)c1 [Mexenone] (20 µM) | 1.02
10 | CC(C)NCC(O)COc1ccc(CCOCC2CC2)cc1 (stereo not given) [Betaxolol hydrochloride] (20 µM) | 0.99
11 | COc1cc(N)cn[n+]1-c1ccccc1 [Amezinium metilsulfate] (20 µM) | 1.02
12 | C[C@H](NCc1ccc(OCc2cccc(F)c2)cc1)C(N)=O [Safinamide] (20 µM) | 1.02
13 | CC#C[C@]1(O)CC[C@H]2[C@@H]3CCC4=CC(=O)CCC4=C3[C@@H](c3ccc(N(C)C)cc3)C[C@@]21C [Mifepristone] (20 µM) | 1.01
14 | O=C1CCC(N2C(=O)c3ccccc3C2=O)C(=O)N1 (stereo not given) [Thalidomide] (20 µM) | 1.02
15 | CCCC(=O)Nc1ncnc2c1ncn2[C@@H]1O[C@@H]2COP(=O)(O)O[C@H]2[C@H]1OC(=O)CCC [Bucladesine sodium salt] (20 µM) | 1
16 | CCOC(=O)C1=C[C@@H](OC(CC)CC)[C@H](NC(C)=O)[C@@H](N)C1 [Oseltamivir phosphate] (20 µM) | 1.03
17 | Brc1c(NC2=NCCN2)ccc2nccnc12 [Brimonidine L-tartrate] (20 µM) | 0.919
18 | CC(C)(C)NC[C@H](O)COc1nsnc1N1CCOCC1 [Timolol maleate salt] (20 µM) | 1.02
19 | O=C(CCCN1CCC(O)(c2ccc(Cl)cc2)CC1)c1ccc(F)cc1 [Haloperidol] (20 µM) | 0.864
20 | OC[C@@H](O)[C@H](O)[C@@H](O)CO [Xylitol] (50 µM) | 0.916
21 | Cc1cnc(C(=O)NCCc2ccc(S(=O)(=O)NC(=O)NC3CCCCC3)cc2)cn1 [Glipizide] (20 µM) | 0.973
22 | Fc1ccc([C@@H]2CCNC[C@H]2COc2ccc3c(c2)OCO3)cc1 [Paroxetine hydrochloride] (20 µM) | 1.69 (active)
23 | Nc1nnc(-c2cccc(Cl)c2Cl)c(N)n1 [Lamotrigine] (20 µM) | 1.23
24 | Oc1c(Cl)cc(Cl)c(Cl)c1Cc1c(O)c(Cl)cc(Cl)c1Cl (20 µM) | 1.37 (active)
25 | Cc1c(Nc2ncccc2C(=O)O)cccc1C(F)(F)F [Flunixin meglumine] (20 µM) | 1.01
26 | COc1c(O)cc2c(c1O)[C@@H]1O[C@H](CO)[C@@H](O)[C@H](O)[C@H]1OC2=O [Bergenin] (20 µM) | 0.93
27 | Nc1c(CC(=O)O)cccc1C(=O)c1ccc(Br)cc1 [Bromfenac] (20 µM) | 0.911
28 | CNC[C@H](O)[C@@H](O)[C@H](O)[C@H](O)CO [Meglumine] (20 µM) | 0.99
29 | O=C(Nc1ccc([N+](=O)[O-])cc1Cl)c1cc(Cl)ccc1O [Niclosamide] (20 µM) | 1.31 (active)
30 | CN1CCN2c3ncccc3Cc3ccccc3C2C1 (stereo not given) [Mirtazapine] (20 µM) | 0.984
